# Nrf2 activator = qHTS of Nrf2 Activators; AREc32 ARE-luciferase reporter (MCF7-derived line), luminescence, 24 h; Potency, µM (top dose mostly 46.1 µM), inactives show at the top dose activation, hits mostly activators; 410,000 tested, 0.31% active; AID 624171, 2012; further: potency means the concentration at half of the fitted maximal effect; % of control where 0% means no effect; nearly all actives have a fitted effect of over 65% in size
#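 Reporter line AREc32 (ARE-Fluc), seeded overnight in OPTI-MEM with 5% FBS; compound pin-transferred, 24 hr at 37 deg C, 5% CO2; luminescent read-out.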
# TSG101-PTAP inh = qHTS Assay for Iinhibitors of HIV-1 Budding by Blocking the Interaction of PTAP/TSG101; 340,000 tested, under 10 active; AID 493005, 2010; Fluorescence polarization, FITC-PTAP peptide / Tsg101 binding; Potency, µM (titrated, usually from 115 µM), without a hit: at the top dose activity change, negative = inhibition, actives largely listed as inhibitors; active means well fitted inhibition curve with a large enough effect in the main read-out, with a control signal flat, not every such curve was filed as active; inconclusive means small, poorly fitted or top-dose-only effect, or effect the other way, or a change in a side signal; inactive means no such curve, though single readings can be large or run the other way; further: potency means the concentration at half of the fitted maximal effect; % of control where 0% means no effect
# Target sequence (Q99816 whole entry, looked up): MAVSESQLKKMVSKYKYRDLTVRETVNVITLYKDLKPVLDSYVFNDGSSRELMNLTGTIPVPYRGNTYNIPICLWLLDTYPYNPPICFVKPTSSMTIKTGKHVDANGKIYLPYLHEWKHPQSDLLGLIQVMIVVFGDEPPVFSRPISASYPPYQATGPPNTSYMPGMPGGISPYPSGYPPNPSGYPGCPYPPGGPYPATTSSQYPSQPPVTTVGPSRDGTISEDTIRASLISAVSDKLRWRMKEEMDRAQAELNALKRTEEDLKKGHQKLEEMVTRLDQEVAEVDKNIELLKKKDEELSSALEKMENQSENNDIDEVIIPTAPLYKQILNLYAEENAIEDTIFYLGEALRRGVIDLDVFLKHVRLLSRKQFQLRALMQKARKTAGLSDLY
#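 Fluorescence anisotropy tracks displacement of a FITC-tagged PTAP peptide (50 nM) from the Tsg101 binding domain (10 uM), following a 20 min room-temperature incubation at pH 7.5.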
# A549 viability = Nrf2 qHTS screen for inhibitors: counterscreen for cytotoxicity | 390,000 tested, 0.16% active | A549 ARE-Fluc cells, CellTiter-Fluor viability, 18-24 h | Potency, µM (top dose mostly 46 µM), inactives show at the top dose activity change, negative = cytotoxicity, most hits filed as inhibitors; further: potency means the concentration at half of the fitted maximal effect; on the % scale 0 is the no-effect control and ±100 the full control effect
#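 Cytotoxicity counterscreen: CellTiter-Fluor fluorescence was measured in A549 ARE_Fluc cells after 18-24 h of compound exposure in a concentration series. The subsequent BugLite luminescent read reports ARE-luciferase activity.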
# GRP78 ERSR act = qHTS for Inducers of the Endoplasmic Reticulum Stress Response (ERSR) in Human Glioma: qHTS | U87-MG GRP78 promoter luciferase reporter, 16 h | Potency, µM, inactives show at the top dose activation, actives largely listed as activators | 420,000 tested, 0.02% active; further: potency means the concentration at half of the fitted maximal effect; series mostly up to about 76 µM; % of control where 0% means no effect; nearly all actives have a fitted effect of over 35% in size
#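 Stably transfected U87-MG human glioma cells carrying a GRP78-based luminescent sensor were seeded at 1000 cells/well, pin-dosed with compounds and incubated 16 h. Luciferase reagent was then added, and end-point luminescence was read after 10 min at room temperature.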
# Nrf2 block = Nrf2 qHTS screen for inhibitors; A549 ARE-Fluc reporter, luciferase luminescence, 18-24 h; AID 504444, 2011; 360,000 tested, 2.1% active; Potency, µM (series often up to 46 µM), without a hit: at the highest dose activity change, negative = inhibition, actives largely listed as inhibitors; further: potency means the concentration at half of the fitted maximal effect; on the % scale 0 is the no-effect control and ±100 the full control effect; nearly all actives have a fitted effect of over 60% in size
#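 Cells were seeded and rested 2 h, then exposed to compounds for 18-24 h. CellTiter-Fluor was read first as a viability measure. BugLite was added 15 min before the final luminescent read of ARE-luciferase activity in A549 cells.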
# miR-21 act = qHTS Assay for Modulators of miRNAs and/orActivators of miR-21 | 340,000 tested, under 10 active | HeLa miR-21 FLuc reporter, luciferase, 48 h | Potency, µM (top dose mostly 38.3 µM), inactives show top-dose activity change, positive = activation, usual class: activators;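 further: % of control where 0% means no effect; miR-21 action dims this reporter so a rising signal means less miR-21 action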
#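 Luminescence from a firefly luciferase reporter carrying a miR-21 binding site downstream, stably expressed under a CMV promoter in HeLa cells that make miR-21 endogenously, reports miRNA modulation after 48 h compound exposure up to approximately 40uM final.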
# * hit, by the source's call; ? = inconclusive; nt = no result given. Compounds with a hit are over-represented: about 2.1% of the library has one in this group of screens. Unless noted, the call rests on the fitted dose curve; in most records, active means well fitted curve in the direction sought with a large enough effect; inconclusive means small, poorly fitted or top-dose-only effect, or another doubt; inactive means no such curve, though single readings can be large; an effect the other way counts as inactive or inconclusive.
SMILES,Nrf2 activator,TSG101-PTAP inh,A549 viability,GRP78 ERSR act,Nrf2 block,miR-21 act
O=C(NCc1ccc(F)cc1)n1c(-c2ccccc2)c(P(=S)(c2ccccc2)c2ccccc2)c2ccccc21,nt,nt,-16%,nt,?,nt
CCc1ccccc1NC(=O)/C(C#N)=C/c1ccc(Sc2ccccc2)o1,0%,0%,5%,-2%,5%,-14%
COc1ccc(-c2noc(-c3ccc(N4CCOCC4)c([N+](=O)[O-])c3)n2)cc1OC,-1%,nt,-4%,0%,-6%,-2%
COc1ccc(C(=O)C(C)Oc2cccc(NC(=O)c3cccc([N+](=O)[O-])c3)c2)cc1 (configuration not stated),0%,-10%,-9%,5%,26µM*,1%
Cc1cc(NC(=O)c2cncc(Br)c2)ccc1NC(=O)c1cc2ccccc2o1,0%,-1%,?,-5%,13µM*,1%
N/C(=N\OC(=O)c1ccco1)c1cccc([N+](=O)[O-])c1,14µM*,-2%,1%,5%,?,-52%
CC1(C)CC(=O)C([C@H]2C3=C(CC(C)(C)CC3=O)Oc3ccccc32)C(=O)C1,nt,nt,nt,-3%,nt,nt
CCCS(=O)(=O)c1ncc(Cl)c(C(=O)Nc2sc3c(c2C(=O)NCC)CCCC3)n1,nt,nt,nt,-5%,nt,nt
CC(C)c1ccc(/C=C/C(=O)Nc2ccc(CN3CCOCC3)cc2)cc1,-3%,1%,?,-18%,23µM*,?
CCn1nc(C)c(CN2Cc3ccccc3OC(c3ccccc3OC)C2)c1C (configuration not stated),nt,nt,nt,-2%,nt,nt
O=C(CSc1nccc(-c2cccs2)n1)Nc1cccc(Cl)c1Cl,2.2µM*,1%,9%,-5%,-13%,-3%
O/N=C(/C[n+]1csc2ccccc21)c1ccccc1,nt,nt,nt,1%,nt,nt
O=C(NCc1ccc(Cl)cc1)N1CCN(Cc2ccccc2)CC1,0%,-7%,-15%,-4%,23µM*,25%
O=C(CNc1cccc(C(F)(F)F)c1)Nc1cccc(S(=O)(=O)N2CCCC2)c1,0%,-7%,-23%,-2%,?,nt
Cc1ccc(NS(=O)(=O)c2ccc(Cl)c(C(=O)Nc3ccccc3-c3nc4ccccc4[nH]3)c2)cc1C,2%,2%,-27%,5%,23µM*,19%
Cc1c(C(=O)Nc2ccc(F)cc2)nnn1-c1cccc(C(F)(F)F)c1,3%,-1%,-15%,2%,21µM*,-9%
O=C(C[n+]1c(Cl)ccc2ccccc21)c1ccc2ccccc2c1,nt,nt,nt,1%,nt,nt
S=C(NCC1CCCO1)N1CCN(c2cccc(Cl)c2)CC1 (configuration not stated),0%,-4%,-1%,-1%,21µM*,9%
COc1ccc2c(=O)cc(-c3ccncc3)oc2c1OC,5%,-5%,-20%,-5%,16µM*,nt
COc1ccc(N2CCN(C(=O)CSc3nnnn3-c3ccc4c(c3)OCCO4)CC2)cc1,1%,-4%,-2%,-4%,16µM*,18%
CCOc1ccc(C(=O)COC(=O)c2cc([N+](=O)[O-])ccc2N2CCOCC2)cc1,0%,-5%,-6%,-5%,18%,nt
CN(C)S(=O)(=O)c1ccc(NC(=O)N2CCN(c3cccc(C(F)(F)F)c3)CC2)cc1,0%,-9%,?,-8%,23µM*,22%
NC(=S)n1[nH]c(-c2ccc([N+](=O)[O-])cc2)c(N=Nc2ccc(O)cc2)c1=O,3%,-4%,-10%,-4%,?,-4%
COc1ccc(-n2cnnc2SCc2ncc(-c3ccccc3)o2)cc1,1%,-7%,2%,-4%,?,-10%
O=C(CC(=O)c1ccccn1)c1ccccc1,7.9µM*,-2%,-5%,-1%,12%,nt
SMILES,Nrf2 activator,TSG101-PTAP inh,A549 viability,GRP78 ERSR act,Nrf2 block,miR-21 act
CC(=O)C1CCC2C3CCC4=CC(=O)CC[C@]4(C)[C@@]3(F)C(O)C[C@]12C (some centres not stated),0%,-5%,-4%,-4%,2.9µM*,-17%
COc1ccccc1CNS(=O)(=O)c1ccc(-c2cc(C(F)(F)F)on2)s1,0%,nt,-2%,-2%,?,9%
Cc1ccc(-c2nnc(Nc3ccc4c(c3)nc(C)n4C)c3ccccc23)cc1,3%,2%,?,0%,21µM*,-3%
CN1C(=O)Cc2cc(S(=O)(=O)CCC(=O)Nc3ccc(OC(F)(F)F)cc3)ccc21,2%,nt,-8%,-1%,-10%,4%
COc1ccc(CN2CCCC(n3cc(C(=O)NC4CCCC4)nn3)C2)c2ccccc12 (configuration not stated),nt,nt,nt,-3%,nt,nt
CCc1cc(CNC(=O)c2ccc3nc(Cc4ccc(OC)c(OC)c4)oc3c2)on1,2%,-5%,-9%,5%,21µM*,20%
Clc1cccc(-c2ccc(CNCc3ccccn3)o2)c1,2%,-1%,6%,3%,3%,-28%
C=CCn1c(SCC(=O)Nc2sccc2C(N)=O)nc2sc(CC)cc2c1=O,15%,1%,?,-2%,15µM*,28%
Cc1cccc(CNC(=O)c2cnn(-c3ncc(C)c(-c4cccs4)n3)c2C2CC2)n1,nt,nt,nt,-3%,nt,nt
O=S1(=O)N=C(Oc2cccc(C(F)(F)F)c2)c2ccccc21,nt,nt,2%,nt,5%,nt
Cc1cc(C)c(NS(=O)(=O)c2ccc3c(c2)CC(C)N3C(=O)C2CCC2)c(C)c1 (configuration not stated),0%,nt,-5%,-3%,21µM*,21%
O=C(c1ccco1)N1CCCC(N2CCN(c3cccc(C(F)(F)F)c3)CC2)C1 (configuration not stated),0%,-4%,-9%,0%,?,21%
Fc1cccc(-c2cc3nc4c(c(N5CCC6(CC5)OCCO6)n3n2)CCCC4)c1,16%,-2%,-4%,5%,14%,-45%
CCCCOc1ccc(CSc2nc(C)[nH]c2[N+](=O)[O-])cc1[N+](=O)[O-],5%,?,?,4%,15µM*,-6%
NS(=O)(=O)c1ccc(O)c(NC(=O)c2ccc([N+](=O)[O-])o2)c1,10µM*,-4%,-11%,18%,1%,11%
Fc1ccc(Cn2cccc2C2=NC(c3ccccc3)CO2)cc1 (configuration not stated),0%,0%,-2%,6%,1%,-37%

# Bioassay records as filed in PubChem.
